Screening data deposited in PubChem by National Center for Advancing Translational Sciences (NCATS).
DRD3 antagonist = blocks the human D3 dopamine receptor; max response, negative = inhibition, %; D3R cells, DiscoveRx beta-arrestin luminescence, antagonist mode; stronger effect = lower value; P35462; AID 652054; 360,000 compounds, 2.5% hits; in the data active = max response below about -50%; inconclusive = no clear call, values can overlap the other calls
Target sequence (P35462 whole entry, looked up): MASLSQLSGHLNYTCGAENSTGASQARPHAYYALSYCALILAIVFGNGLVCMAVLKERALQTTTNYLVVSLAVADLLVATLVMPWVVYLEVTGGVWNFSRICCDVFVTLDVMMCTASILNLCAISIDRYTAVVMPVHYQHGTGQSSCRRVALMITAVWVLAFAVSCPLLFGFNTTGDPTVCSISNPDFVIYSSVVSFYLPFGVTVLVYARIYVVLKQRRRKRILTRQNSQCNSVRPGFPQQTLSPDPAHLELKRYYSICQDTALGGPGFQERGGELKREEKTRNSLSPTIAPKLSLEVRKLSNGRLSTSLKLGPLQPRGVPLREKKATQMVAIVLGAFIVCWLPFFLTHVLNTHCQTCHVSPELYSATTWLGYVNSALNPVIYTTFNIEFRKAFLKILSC
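Cells expressing the human receptor were seeded at 1500 cells/well, incubated overnight at 37 degrees C in 5% CO2, then exposed to library compounds with dopamine controls for 90 minutes at 37 degrees C before luminescent detection.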
RGS4 inh = inhibitors of human regulator of G protein signaling 4. Potency, µM (top dose mostly 114 µM), most hits filed as inhibitors. P49798. Transcreener GDP fluorescence polarization, RGS4-accelerated GTP hydrolysis. 390,000 compounds, 0.039% hits. AID 504845; active = well fitted inhibition curve with a large enough effect; inconclusive = small, poorly fitted or top-dose-only effect; inactive = no such curve, though single readings can be large or run the other way; also: nearly all actives have a fitted effect of over 75% in size
Target sequence (P49798 whole entry, looked up): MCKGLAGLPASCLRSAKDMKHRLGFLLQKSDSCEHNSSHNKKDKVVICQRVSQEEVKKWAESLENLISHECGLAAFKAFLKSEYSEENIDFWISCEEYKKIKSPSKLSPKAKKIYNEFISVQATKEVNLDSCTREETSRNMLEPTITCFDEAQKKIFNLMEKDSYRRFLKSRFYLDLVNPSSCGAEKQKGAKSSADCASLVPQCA
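MLSMR compounds (23 nl, pin-transferred) preincubated 10 min at room temperature with a 500nM (2x) first reagent, then RGS4 at 900nM (2x) plus Transcreener GDP mix added; fluorescence polarization (620/688 nm) read before and after 90 min at 30 °C.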
D3 ag = activates the human D3 dopamine receptor | D3R DiscoveRx beta-arrestin cells, luminescence, 90 min | 410,000 compounds, 0.58% hits | max activation, % | AID 652048 | P35462; in the data active = max activation above about 30%
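Agonist mode: compounds and dopamine controls were applied to plated cells for 90 min at 37 degrees C after an overnight attachment at 1500 cells/well. Luminescent read-out followed 30 - 60 minutes at room temperature with DiscoveRx detection reagent.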
uPA surface inh = blocks generation of uPA at the cell surface | cell surface uPA generation assay, qHTS | Potency, µM (doses to about 38.3 µM), most hits filed as inhibitors | 330,000 compounds, 0.31% hits; active = well fitted inhibition curve with a large enough effect; inconclusive = small, poorly fitted or top-dose-only effect; inactive = no such curve, though single readings can be large or run the other way; tested in mouse RAW 264.7 cells; also: nearly all actives have a fitted effect of over 55% in size
Large screens that a line does not name were inactive; ! = not active in a repeat. Shown are actives, neighbours in structure and some others; about 3.1% of the full set was active somewhere.

CC(C)N1CCN(Cc2cccc([N+](=O)[O-])c2)CC1	DRD3 antagonist inconclusive
Oc1ccccc1-[n+]1c(-c2ccccc2)cc(-c2ccccc2)cc1-c1ccccc1	uPA surface inh inconclusive
C/C=C(\CC)C(=O)NC(N)=O	none (no result: DRD3 antagonist, RGS4 inh, uPA surface inh)
COc1cccc(O)c1CN1CCCC(C(=O)c2sccc2C)C1 (configuration not stated)	DRD3 antagonist inconclusive
CN1CCN(c2ncnc(Cl)c2N)CC1	none
CCC1(c2ccccc2)C(=O)NC(=O)NC1=O	DRD3 antagonist -116
Cc1ccc(N2C(=O)NC(=O)/C(=C\C=C\c3ccco3)C2=O)cc1	RGS4 inh inconclusive, uPA surface inh 7.94µM
NC(N)=NCCCCCCCCCCN=C(N)N	none (no result: DRD3 antagonist, D3 ag, uPA surface inh)
CCc1cn(C2CC(O)C(CO)O2)c(=O)[nH]c1=O (configuration not stated)	uPA surface inh 10µM
CN1CCN(c2nccc3c2ncn3C)CC1	DRD3 antagonist -64
CN1C(=O)/C(=C/C=C/c2ccco2)C(=O)NC1=S	none
CN(CCc1ccc(Cl)c(Cl)c1)[C@H]1CCCC[C@H]1N1CCCC1	none (no result: DRD3 antagonist, D3 ag, uPA surface inh)
c1ccc2[nH]c(CCNC3CCCCC3)nc2c1	DRD3 antagonist -52.8
COC(=O)C1=C(C(=O)OC)SC2(S1)C(C(=O)OC)=C(C(=O)OC)Sc1c2ssc1=O	DRD3 antagonist -95.6
CC1(C)C(C(=O)N2CCN(c3ccc(Cl)cc3)CC2)C1(C)C	none
CN1C[C@H](C(=O)N[C@]2(C)O[C@@]3(O)[C@@H]4CCCN4C(=O)[C@H](Cc4ccccc4)N3C2=O)C=C2c3cccc4[nH]cc(c34)C[C@H]21	none (no result: DRD3 antagonist, RGS4 inh, uPA surface inh)
O=C1NC(=O)N(c2ccccc2)C(=O)/C1=C/C=C/c1ccco1	RGS4 inh inconclusive, uPA surface inh 10µM
O=c1oc2ccccc2c(O)c1C(CC(O)c1ccc(-c2ccc(Br)cc2)cc1)c1ccccc1 (configuration not stated)	none (no result: DRD3 antagonist, RGS4 inh, uPA surface inh)
CN1CCN(Cc2ccccc2Sc2ccccc2)CC1	DRD3 antagonist -51
Cc1ccc(NC(=O)c2ccc(S(=O)(=O)N(C)c3ccccc3)cc2)cc1S(=O)(=O)N1CCOCC1	uPA surface inh inconclusive
O=C(NCCc1ccccc1)[C@@H]1CC=C[C@@H]2CCN(Cc3ccc(Cl)c(Cl)c3)C(=O)[C@@H]21	uPA surface inh inconclusive
CC(C)C[C@H]1C(=O)N2CCC[C@H]2[C@]2(O)O[C@](NC(=O)[C@@H]3C=C4c5cccc6[nH]c(Br)c(c56)C[C@H]4N(C)C3)(C(C)C)C(=O)N12	RGS4 inh inconclusive, D3 ag 39 (no result: DRD3 antagonist, uPA surface inh)
Cc1ccsc1C(=O)C1CCCN(Cc2cc(C(C)C)n[nH]2)C1 (configuration not stated)	DRD3 antagonist -80.8
O=C1c2ccccc2C(=O)N1SC1CCCCC1	DRD3 antagonist -92, RGS4 inh inconclusive
CCN(CC)c1ccc(CN2CC=C(c3ccc(F)cc3)CC2)cc1	DRD3 antagonist -67
CCN1CCN(Cc2ccc(NC(=O)c3cc(NC(=O)c4cc(C)on4)cc(OC)c3)cc2C(F)(F)F)CC1	DRD3 antagonist inconclusive, uPA surface inh inconclusive
Cc1nc2c(=O)n(C)c(=O)nc-2n(C)n1	DRD3 antagonist -98.1, RGS4 inh inconclusive
COC(=O)C1=C(c2ccc(F)cc2F)C[C@@H]2CC[C@H]1N2C(=O)NCc1ccco1	DRD3 antagonist inconclusive, D3 ag 40.7
CC(C)c1ccc(NC(=O)c2ccc3c(c2)C(=O)N(Cc2cccnc2)C3=O)cc1	uPA surface inh inconclusive
CN[C@@H](C)Cc1ccccc1	none (no result: DRD3 antagonist, RGS4 inh, uPA surface inh)
Cc1ccccc1-[n+]1c(-c2ccccc2)cc(-c2ccccc2)cc1-c1ccccc1	uPA surface inh 7.94µM
CC[C@H]1C[C@@H]2C[C@H]3c4[nH]c5ccc(OC)cc5c4CCN(C2)[C@@H]13	none (no result: DRD3 antagonist, RGS4 inh, uPA surface inh)
Cc1ccc(N2C(=O)NC(=O)/C(=C\C=C\c3ccco3)C2=O)cc1C	DRD3 antagonist -58.6, RGS4 inh inconclusive
CCc1nc(N2CCNCC2)c(C#N)c2c1CSC(C)(C)C2	DRD3 antagonist -74
C[C@@H](Cc1ccccc1)N(C)C	none (no result: DRD3 antagonist, RGS4 inh, uPA surface inh)
CC(C)C[C@H]1C(=O)N2CCC[C@H]2[C@]2(O)O[C@](NC(=O)[C@@H]3C=C4c5cccc6[nH]cc(c56)C[C@H]4N(C)C3)(C(C)C)C(=O)N12	DRD3 antagonist -76, RGS4 inh inconclusive
O=[N+]([O-])c1cccc(CN2CC=C(c3ccc(F)cc3)CC2)c1	DRD3 antagonist -98.8
COc1ccc2c(c[n+](C)c3c4cc5c(cc4ccc23)OCO5)c1OC	RGS4 inh 6.7µM (no result: DRD3 antagonist, D3 ag, uPA surface inh)
COC(=O)C1=C(c2cc3ccccc3s2)C[C@@H]2CC[C@H]1N2C(=O)NCc1ccc(F)cc1	DRD3 antagonist -55.6
C[C@@H]1C[C@H]2[C@@H]3CCC4=CC(=O)C=C[C@]4(C)[C@@]3(Cl)[C@@H](O)C[C@]2(C)[C@@]1(OC(=O)c1ccco1)C(=O)CCl	uPA surface inh inconclusive
COC(=O)C1CN(C#N)N(c2ccc(Cl)cc2)C12c1ccccc1-c1ccccc12 (configuration not stated)	DRD3 antagonist -76, RGS4 inh inconclusive
CC(=NCCCO)c1c(O)n(Cc2ccccc2)c(=O)[nH]c1=O	none
COC(=O)C1=C(c2cc3ccccc3s2)C[C@@H]2CC[C@H]1N2C(=O)N1CCCCC1	DRD3 antagonist -53.8, uPA surface inh inconclusive
O=Cc1cc(OCc2ccccc2)ccc1[B-](F)(F)F	uPA surface inh inconclusive
CCN1CCN(Cc2ccc(NC(=O)c3ccc(C)c(NC(=O)C(=O)c4c[nH]c5ccccc45)c3)cc2C(F)(F)F)CC1	DRD3 antagonist -72!, RGS4 inh inconclusive, uPA surface inh inconclusive
CN1C[C@H](CNC(=O)OCc2ccccc2)C[C@@H]2c3cccc4c3c(cn4C)C[C@H]21	DRD3 antagonist -117.1, RGS4 inh inconclusive
COC(=O)C1=C(c2c(C)noc2C)C[C@@H]2CC[C@H]1N2C(=O)N1CCCC1	D3 ag 57.8
COC(=O)c1cc2ccsc2n1CC(=O)Nc1cc(Cl)ccc1OC	uPA surface inh inconclusive
O=[N+]([O-])c1cccc(CN2CCN(Cc3ccc(Cl)cc3)CC2)c1	DRD3 antagonist -79.1
O=C(CCCN1CCC2(CC1)C(=O)N(Cc1cccc(F)c1)CN2c1ccccc1)c1ccc(F)cc1	none (no result: DRD3 antagonist, D3 ag, uPA surface inh)
O=C1NC(=O)N(Cc2ccco2)C(=O)/C1=C/C=C/c1ccco1	RGS4 inh inconclusive
COC(=O)C1=C(c2cc3ccccc3s2)C[C@@H]2CC[C@H]1N2C(=O)NCc1ccccc1	none
COc1ccc(OC)c(CN2CCCC(C(=O)c3sccc3C)C2)c1 (configuration not stated)	DRD3 antagonist -82.2
Cc1ccsc1C(=O)C1CCCN(CCO)C1 (configuration not stated)	DRD3 antagonist inconclusive
Cc1cc(Br)c(NC(=O)CN2CC=C(c3ccccc3)CC2)c(Br)c1	none
O=C(C1CCCO1)N1CCC2(CC1)OCCO2 (configuration not stated)	DRD3 antagonist -59.5
CCCN1CCc2cccc3c2[C@H]1Cc1ccc(O)c(O)c1-3	DRD3 antagonist inconclusive, RGS4 inh inconclusive, uPA surface inh inconclusive
CN1CC[C@@H]2CN3CCc4cccc(c43)[C@H]2C1	none (no result: DRD3 antagonist, D3 ag, uPA surface inh)
